# Screening data as filed in PubChem.
# This is a sample that favours compounds with a hit; in the whole collection about 7.3% have one here.
# FLuc counter = qHTS profiling assay for firefly luciferase inhibitor/activator using purifed enzyme and Km concentrations of substrates (counterscreen for miR-21 project). Potency, µM (series often up to 57.5 µM), for the others: at the top dose activity change, negative = inhibition, actives largely listed as inhibitors. Luciferin 4-monooxygenase (Photinus pyralis), P08659. purified FLuc, Km substrates, luminescence inhibition. 360,000 tested, 6.9% active. AID 588342, 2011;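 note: plate controls were vehicle for no effect and reference inhibitor for full effect; nearly all actives have a fitted effect of over 55% in size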
# Target sequence (P08659 whole entry, looked up): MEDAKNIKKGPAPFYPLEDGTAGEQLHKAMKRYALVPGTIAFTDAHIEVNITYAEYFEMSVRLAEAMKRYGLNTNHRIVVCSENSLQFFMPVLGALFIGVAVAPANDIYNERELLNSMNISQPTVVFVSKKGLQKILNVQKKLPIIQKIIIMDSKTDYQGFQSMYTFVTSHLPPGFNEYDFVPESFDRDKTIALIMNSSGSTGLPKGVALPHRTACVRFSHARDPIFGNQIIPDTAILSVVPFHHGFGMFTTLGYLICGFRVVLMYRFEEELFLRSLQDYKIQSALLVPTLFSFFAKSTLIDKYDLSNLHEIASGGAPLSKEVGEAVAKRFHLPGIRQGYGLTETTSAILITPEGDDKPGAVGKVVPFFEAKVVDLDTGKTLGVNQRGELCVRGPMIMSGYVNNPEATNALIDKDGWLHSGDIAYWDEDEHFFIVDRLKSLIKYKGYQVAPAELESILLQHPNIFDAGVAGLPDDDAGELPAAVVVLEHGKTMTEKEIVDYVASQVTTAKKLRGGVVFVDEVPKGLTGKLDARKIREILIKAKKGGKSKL
#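 Purified P. pyralis luciferase, 10 nM final, with Km-level 10 uM D-luciferin and 10 uM ATP in 50 mM Tris acetate pH 7.5, 10 mM Mg acetate, 0.01% Tween-20, 0.05% BSA; 6-point qHTS titration about 60 µM downward; luminescence read.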
# NPC1 prom act = qHTS Assay for NPC1 Promoter Activators; Huh7 NPC1 promoter luciferase reporter, 24 h; Potency, µM (series often up to 9.22 µM), without a hit: at the highest dose activation, hits mostly activators; 320,000 tested, 2.4% active; note: % of control where 0% means no effect; nearly all actives have a fitted effect of over 60% in size
#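 In 1536-well qHTS, Huh7 cells harboring an NPC1 promoter–luciferase construct received compound for 24 h; activation was quantified by luminescence following luciferase reagent addition.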
# Luc counter = Counterscreen for Luciferase (Kinase-Glo TM) Inhibition; Potency, µM (titrated, usually from 38.3 µM), without a hit: at the top dose activity change, negative = inhibition, most hits filed as inhibitors; Luciferin 4-monooxygenase (Photuris pensylvanica), Q27757; 200,000 tested, 0.28% active; Kinase-Glo luciferase, ATP luminescence, 8 min; note: % is set by controls: 0 for no effect and ±100 for the full control effect; nearly all actives have a fitted effect of over 60% in size
#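 Light output from Kinase-Glo luciferase with luciferin and 10 uM ATP in 50 mM imidazole pH 7.2, KCl, MgCl2, Tween 20, BSA; compound pin-delivered, 8-min ambient incubation, then luminescence read.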
# SMN2 splice up = qHTS Assay for Enhancers of SMN2 Splice Variant Expression; 210,000 tested, 2.8% active; HEK293 SMN2-luciferase splicing reporter, luminescence, 30-36 h; Potency, µM (series often up to 46.1 µM), for the others: at the highest dose activity change, positive = activation, most hits filed as activators; AID 1458, 2008; note: % of control where 0% means no effect; nearly all actives have a fitted effect of over 55% in size
#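 HEK293 cells carry an SMN2 minigene-luciferase reporter in which exon 7 inclusion puts luciferase in frame. Cells were seeded at 2000 cells/well, attached for 10-12 hours, then exposed to compounds for 30-36 hours at 37C before ONE-Glo luminescence.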
# Rab9 prom act = qHTS Assay for Rab9 Promoter Activators | Huh7 Rab9 promoter-luciferase reporter, luminescence, 24 h | Potency, µM (highest dose often 9.22 µM), for inactives: at the highest dose activation, negative = inhibition, hits mostly activators | 320,000 tested, 2.8% active; note: % of control where 0% means no effect; nearly all actives have a fitted effect of over 60% in size
#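 Stable Rab9-luc Huh7, 1500 cells/well, 2 h settle; cmpd in DMSO, 24 h, 37 °C/5% CO2; luciferase reagent 10 min RT; luminescence.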
# * marks the source's active call; other numbers are inactive results; ? = inconclusive; . = not tested or not shown; [ ] = remark or other dose. Calls come from the whole dose curve; as a rule, active = well fitted curve in the direction sought with a large enough effect; inconclusive = small, poorly fitted or top-dose-only effect, or another doubt; inactive = no such curve, though single readings can be large; an effect the other way counts as inactive or inconclusive. Potency is the fitted concentration of half-maximal effect.
SMILES,FLuc counter,NPC1 prom act,Luc counter,SMN2 splice up,Rab9 prom act
Cc1ccccc1C(=O)Nc1ccc2c(c1)OCO2,4.8µM*,0.45µM*,?,0.79µM*,0.45µM*
CCC12CN3CC(C)(CN(C1)C3c1c(C)[nH]c3ccccc13)C2=O (configuration not stated),4%,.,.,2%,.
O=C(CSCc1cccc(F)c1)N1CCN(c2ccccc2)CC1,13µM*,3.2µM*,-1%,13µM*,?
COCCNC(=O)c1ccc2c3n(nc2c1)-c1ccccc1CO3,3.8µM*,1.1µM*,.,.,1µM*
CCN(CC)S(=O)(=O)c1ccc(NC(=O)CN(c2ccccc2)S(=O)(=O)N(C)C)cc1,-2%,.,.,-15%,.
O=C(CN1CCCCC1)Nc1scc2c1c(=O)oc1ccccc12,-9%,?,.,.,2.8µM*
O=C(N/N=C/c1oc(O)c2ccccc12)c1ccccc1O,11µM*,-2%,9%,-10%,-5%
O=C(Nc1ccccc1C(=O)O)c1cccc(S(=O)(=O)N2CCCC2)c1,12µM*,.,.,6%,.
COc1ccc(C(=O)COC(=O)C(C(C)C)N2C(=O)C3C4C=CC(C4)C3C2=O)cc1 (configuration not stated),19µM*,1%,-5%,?,-2%
O=C(CN1CCCC1)Nc1nc(-c2ccc3c(c2)CCN3C(=O)c2ccccc2F)cs1,24µM*,20%,.,.,13%
COc1ccc(NC(=O)c2ccc3[nH]c(C)c(C)c3c2)cc1,13µM*,20%,.,.,?
Fc1ccc(-c2nnc(CN3CCN(c4ccccn4)CC3)o2)cc1,0%,.,.,-8%,.
COc1ccccc1NC(=O)CSc1nc2ccccc2c(=O)n1CCC(=O)NC1CCCCC1,0%,.,.,.,.
O=C(O)c1cc(-c2c[nH]c3ccccc23)nc2ccc3ccccc3c12,1.2µM*,17%,5%,3%,17%
CCOc1ccc(C(CC(=O)O)NC(=O)c2sc3ccccc3c2Cl)cc1 (configuration not stated),0%,1%,2%,-6%,2%
CN(C)/C=N/c1sc2c(c1C(N)=O)CCCC2,-5%,0%,1%,-2%,1%
Cc1cc(C(=O)CSc2nc(N)cc(N)n2)c(C)n1-c1cccc(C(F)(F)F)c1,1%,-1%,4%,-30%,-5%
COc1cc(/C=C/c2nc3ccccc3c(=O)[nH]2)ccc1OC(F)F,?,5µM*,.,.,?
Nc1nnc(SCC(=O)c2ccccc2)s1,-15%,10%,0%,19%,18%
CC(=O)c1sc(NC(=O)c2ccccc2F)nc1C,4.8µM*,1.4µM*,10µM*,3.2µM*,0.45µM*
COc1ccc(OCCSc2nnnn2C2CCCCC2)cc1,?,1%,1%,18%,19%
CS(=O)(=O)c1ncc(N(Cc2ccco2)Cc2cccs2)c(C(=O)Nc2ccccc2F)n1,-6%,.,.,.,.
CC(C)c1ccc(C(=O)NNC(=O)C2CC=CCC2C(=O)O)cc1 (configuration not stated),17µM*,23%,-5%,?,29%
COc1ccc(C(=O)Nc2ccc(-c3n[nH]c(=S)o3)cc2)cc1OC,?,-3%,.,.,4%
COc1ccc(CC(=O)N/N=C/c2ccc(-c3cccc(C(=O)O)c3)o2)cc1OC,?,12%,.,.,1%
SMILES,FLuc counter,NPC1 prom act,Luc counter,SMN2 splice up,Rab9 prom act
O=C(Nc1ccc(Cl)cn1)c1cccc(F)c1,11µM*,?,-29%,16µM*,?
O=C(c1cc(-c2cccs2)on1)N1CCN(C(c2ccccc2)c2ccccc2)CC1,1%,-32%,-2%,-14%,-54%
CC(C)CC(=O)NCC1(N(C)C)CCCCC1,-2%,.,.,.,.
COc1ccc(S(=O)(=O)NCc2ccc(C(=O)NCc3ccccc3)cc2)cc1,-3%,.,.,-12%,.
CC(=O)Nc1ccc(Oc2nc(-c3ccccn3)nc3ccccc23)cc1,-18%,1%,.,.,0%
Cc1cccc(Nc2ccc(NCc3ccccc3)nn2)c1,15µM*,?,0%,19%,?
CC(C)(C)C(=O)Nc1ccccc1C(=O)OCc1cc(=O)n2ccsc2n1,-1%,.,.,.,.
CCCCCCc1c(C)c2ccc(OCC(=O)N3CCC[C@H]3C(=O)O)c(C)c2oc1=O,17µM*,0%,.,.,-10%
Oc1c(C(c2cccc(Cl)c2)N2CCOCC2)sc2nc(-c3ccco3)nn12 (configuration not stated),-18%,.,.,.,.
Cc1ccc(C)c(OCc2nc3ccccc3n2C)c1,?,.,.,8%,.
Fc1ccc(/C=N/Nc2nnnn2-c2ccccc2)cc1,-13%,-6%,0%,4%,-6%
Cc1ccc(NC(=O)Nc2ccc(F)cc2)cc1Cl,2.7µM*,?,-2%,?,?
Cc1cc(NCCCN2CCOCC2)n2ncc(-c3ccccc3)c2n1,7.6µM*,1µM*,5%,16µM*,0.71µM*
Oc1ccccc1-c1cc(C(F)(F)F)[nH]n1,-10%,-4%,.,.,1%
O=C(Nc1cccc(O)c1)c1ccc(C(F)(F)F)cc1,12µM*,?,-13%,.,?
Cn1c2ccccc2c(=O)c2cc(C#Cc3ccccn3)ccc21,3µM*,2.5µM*,.,.,5µM*
COc1ccccc1N1CCN(/N=C/c2ccccc2C(=O)O)CC1,19µM*,-2%,.,.,2%
CCOc1ccc(CCNC(=O)c2cnc3sc(N4CCCCC4)nn3c2=O)cc1,6%,.,.,.,.
CCCCOc1cccc(C(=O)N(Cc2cccs2)c2ccc(OC)cc2)c1,-13%,.,.,.,.
